From the supplement of paper PMC12819154, “High-throughput peptide-centric local stability assay extends protein–ligand identification to membrane proteins, tissues and bacteria” (Nature Structural & Molecular Biology, 2025)

Compound: Nc1ncnc2c1ncn2[C@@H]1O[C@H](COP(=O)(O)OP(=O)(O)OP(=O)(O)O)[C@@H](O)[C@H]1O [adenosine 5'-triphosphate]
Assay: log2 fold change of tryptic peptide abundance, ligand vs vehicle (limited proteolysis) (log2 ratio); higher = more trypsin-susceptible (destabilized)
Conditions: ligand concentration: 5 mM; sample: E. coli desalted lysate; replicate design: treated before aliquoting
Description: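 HT-PELSA: desalted E. coli K-12 BW25113 lysate (with 12 mM MgCl2) incubated with 5 mM ATP (pH 7) or water for 30 min at 25 C, then a 4 min trypsin pulse at 22 C. Peptides were quantified by DIA-MS (4 replicates). Value is the peptide log2 fold change (treated/control); negative = stabilized. Scale: negative = ligand-stabilized region.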
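Note: lysate desalted by size exclusion to strip endogenous ATP, peptide intensities built from DIA-NN precursor signals, and peptides missing any value discarded before comparison.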

Chain of UniProt P03018 (P03018 whole entry): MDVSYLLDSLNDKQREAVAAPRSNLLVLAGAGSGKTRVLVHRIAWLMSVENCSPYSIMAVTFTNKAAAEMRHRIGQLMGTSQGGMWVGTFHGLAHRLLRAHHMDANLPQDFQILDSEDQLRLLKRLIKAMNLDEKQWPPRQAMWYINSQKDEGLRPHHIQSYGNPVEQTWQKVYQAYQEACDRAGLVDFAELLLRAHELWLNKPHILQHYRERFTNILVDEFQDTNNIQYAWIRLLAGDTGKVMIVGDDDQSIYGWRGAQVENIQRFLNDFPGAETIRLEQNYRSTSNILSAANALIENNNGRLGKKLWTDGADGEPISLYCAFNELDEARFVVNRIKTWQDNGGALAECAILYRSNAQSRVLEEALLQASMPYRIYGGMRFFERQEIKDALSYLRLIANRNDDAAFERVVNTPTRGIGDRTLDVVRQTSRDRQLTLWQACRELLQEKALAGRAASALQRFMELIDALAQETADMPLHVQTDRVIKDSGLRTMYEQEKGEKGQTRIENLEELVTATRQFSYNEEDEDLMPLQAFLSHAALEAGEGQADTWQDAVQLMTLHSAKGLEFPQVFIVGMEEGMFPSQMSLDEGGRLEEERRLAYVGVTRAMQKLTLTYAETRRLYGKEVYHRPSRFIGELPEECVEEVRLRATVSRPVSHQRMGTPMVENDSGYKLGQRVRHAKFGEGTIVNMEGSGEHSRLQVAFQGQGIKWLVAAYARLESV
Chain of UniProt P08192 (P08192 whole entry): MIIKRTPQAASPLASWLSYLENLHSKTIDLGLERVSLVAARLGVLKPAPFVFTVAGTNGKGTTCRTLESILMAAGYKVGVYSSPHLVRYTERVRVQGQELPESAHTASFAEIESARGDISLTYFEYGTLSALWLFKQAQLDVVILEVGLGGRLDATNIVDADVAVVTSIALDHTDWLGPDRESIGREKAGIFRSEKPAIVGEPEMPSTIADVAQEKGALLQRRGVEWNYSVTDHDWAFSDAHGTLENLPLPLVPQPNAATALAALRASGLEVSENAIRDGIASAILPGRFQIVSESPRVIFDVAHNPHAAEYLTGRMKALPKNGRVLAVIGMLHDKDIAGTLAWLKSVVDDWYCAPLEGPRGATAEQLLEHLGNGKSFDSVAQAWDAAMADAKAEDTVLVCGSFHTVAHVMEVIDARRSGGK
Chain of UniProt P0ACN7 (P0ACN7 whole entry): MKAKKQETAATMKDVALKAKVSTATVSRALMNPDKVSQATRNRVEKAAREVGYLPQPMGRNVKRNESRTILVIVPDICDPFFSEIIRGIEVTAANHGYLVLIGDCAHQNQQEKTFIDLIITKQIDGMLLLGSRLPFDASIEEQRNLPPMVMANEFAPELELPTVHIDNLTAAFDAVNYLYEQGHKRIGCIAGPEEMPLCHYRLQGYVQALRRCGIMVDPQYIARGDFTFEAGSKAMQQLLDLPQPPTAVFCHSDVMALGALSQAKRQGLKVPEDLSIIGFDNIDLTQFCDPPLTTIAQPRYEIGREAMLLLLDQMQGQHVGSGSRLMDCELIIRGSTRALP
Chain of UniProt P39199 (P39199 whole entry): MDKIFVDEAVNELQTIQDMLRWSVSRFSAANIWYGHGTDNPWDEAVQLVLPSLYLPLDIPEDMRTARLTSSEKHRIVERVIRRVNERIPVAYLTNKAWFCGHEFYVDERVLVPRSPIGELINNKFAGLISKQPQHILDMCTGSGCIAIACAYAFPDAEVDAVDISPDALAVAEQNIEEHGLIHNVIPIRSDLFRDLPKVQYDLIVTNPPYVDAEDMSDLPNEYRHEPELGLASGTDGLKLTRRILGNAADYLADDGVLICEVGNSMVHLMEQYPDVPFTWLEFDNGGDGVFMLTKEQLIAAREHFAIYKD
Chain of UniProt P76027 (P76027 whole entry): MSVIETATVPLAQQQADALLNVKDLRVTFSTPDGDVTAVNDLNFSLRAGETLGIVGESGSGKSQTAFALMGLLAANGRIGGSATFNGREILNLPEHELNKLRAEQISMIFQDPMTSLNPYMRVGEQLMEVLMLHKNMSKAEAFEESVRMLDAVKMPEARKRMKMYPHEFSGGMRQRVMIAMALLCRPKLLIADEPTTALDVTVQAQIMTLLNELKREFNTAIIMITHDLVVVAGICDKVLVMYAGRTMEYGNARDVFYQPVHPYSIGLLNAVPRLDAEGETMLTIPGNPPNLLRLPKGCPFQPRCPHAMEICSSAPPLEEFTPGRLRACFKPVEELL
Chain of UniProt P30178 (P30178 whole entry): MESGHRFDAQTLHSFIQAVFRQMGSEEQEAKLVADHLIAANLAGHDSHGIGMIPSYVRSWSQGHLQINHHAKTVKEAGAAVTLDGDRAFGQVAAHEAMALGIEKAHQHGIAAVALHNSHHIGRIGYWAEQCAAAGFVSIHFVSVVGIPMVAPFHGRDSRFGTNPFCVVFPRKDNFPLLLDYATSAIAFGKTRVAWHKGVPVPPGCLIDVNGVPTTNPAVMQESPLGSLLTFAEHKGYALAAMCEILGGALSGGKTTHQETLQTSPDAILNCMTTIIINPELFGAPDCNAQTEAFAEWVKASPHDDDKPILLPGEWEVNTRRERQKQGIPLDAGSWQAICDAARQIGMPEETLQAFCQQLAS

Compared with “UniProt P0ACN7 (peptide sequence: LMDCELIIR, peptide start residue: 326)”, “UniProt P03018 (peptide sequence: AHHMDANLPQDFQILDSEDQLR, peptide start residue: 100)” is lower in log2 fold change: 1.5 for the first, -2.2 for the second.

Going from “UniProt P39199 (peptide sequence: AWFCGHEFYVDER, peptide start residue: 97)” to “UniProt P08192 (peptide sequence: FQIVSESPR, peptide start residue: 290)”, the log2 fold change falls from 1.88 to -0.913.

Compared with “UniProt P76027 (peptide sequence: GCPFQPR, peptide start residue: 298)”, “UniProt P30178 (peptide sequence: QMGSEEQEAK, peptide start residue: 22)” is lower in log2 fold change: 1.56 for the first, -1.15 for the second.
